Data reported in paper PMC7862700, “An all-to-all approach to the identification of sequence-specific readers for epigenetic DNA modifications on cytosine”.

Key:
Assay in all cases: DAPPL (digital affinity profiling via proximity ligation, sequencing); 10 mM Tris-HCl pH 7.5, 50 mM NaCl, 1 mM DTT, 4% glycerol, room temperature, 30 min; GST-TFs on glutathione beads, 16-mer random dsDNA library, 0.1% formaldehyde crosslink after washing; high values mean tight binding
Settings in all cases: protein: recombinant; tags: N-terminal GST; dsDNA, one strand shown
ELK1 = biological target: T1, ELK1 (Homo sapiens, UniProt P19419 1-428)
T1 sequence: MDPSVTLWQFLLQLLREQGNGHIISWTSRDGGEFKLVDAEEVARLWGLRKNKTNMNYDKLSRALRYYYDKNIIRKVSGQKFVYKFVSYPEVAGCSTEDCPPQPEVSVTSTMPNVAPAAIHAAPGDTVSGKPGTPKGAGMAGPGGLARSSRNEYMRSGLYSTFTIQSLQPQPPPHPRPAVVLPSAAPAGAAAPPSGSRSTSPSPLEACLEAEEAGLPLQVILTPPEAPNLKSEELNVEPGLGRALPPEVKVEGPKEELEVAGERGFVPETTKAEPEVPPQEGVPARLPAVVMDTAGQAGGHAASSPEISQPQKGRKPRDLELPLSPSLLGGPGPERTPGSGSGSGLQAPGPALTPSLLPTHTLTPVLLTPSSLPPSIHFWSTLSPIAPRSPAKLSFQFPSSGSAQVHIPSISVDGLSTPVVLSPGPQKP
Procedure, shortened: (§1)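 GST fusions of human transcription factors were expressed in yeast and captured with glutathione beads. Once given DNA barcodes and pooled alongside a tag-only sample, they were incubated for 30 min at room temperature with 200 nmole of a random double-stranded 16-mer DNA library in Tris/NaCl/DTT/glycerol buffer, then washed, crosslinked (0.1% formaldehyde), proximity-ligated, PCR-amplified and sequenced on an Illumina NextSeq500. The binding signal of each hexamer is its read frequency for a factor divided by its frequency for the tag-only sample.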

GABPA = biological target: T2, GABPA (Homo sapiens, UniProt Q06546 1-454)
T2 sequence: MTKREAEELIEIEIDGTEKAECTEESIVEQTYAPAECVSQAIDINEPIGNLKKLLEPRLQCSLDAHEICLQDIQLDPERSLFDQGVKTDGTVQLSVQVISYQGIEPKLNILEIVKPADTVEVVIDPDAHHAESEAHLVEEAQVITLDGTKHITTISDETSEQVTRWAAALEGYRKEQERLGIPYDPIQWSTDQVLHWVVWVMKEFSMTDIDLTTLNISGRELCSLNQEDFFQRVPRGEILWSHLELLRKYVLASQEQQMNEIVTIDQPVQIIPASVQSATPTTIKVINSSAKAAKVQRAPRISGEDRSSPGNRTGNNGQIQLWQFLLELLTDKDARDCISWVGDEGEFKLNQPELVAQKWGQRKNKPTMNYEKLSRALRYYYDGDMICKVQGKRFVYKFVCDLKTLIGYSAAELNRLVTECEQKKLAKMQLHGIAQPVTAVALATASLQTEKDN
Procedure, shortened: as §1

ERG = biological target: T3, ERG (Homo sapiens, UniProt P11308 1-479)
T3 sequence: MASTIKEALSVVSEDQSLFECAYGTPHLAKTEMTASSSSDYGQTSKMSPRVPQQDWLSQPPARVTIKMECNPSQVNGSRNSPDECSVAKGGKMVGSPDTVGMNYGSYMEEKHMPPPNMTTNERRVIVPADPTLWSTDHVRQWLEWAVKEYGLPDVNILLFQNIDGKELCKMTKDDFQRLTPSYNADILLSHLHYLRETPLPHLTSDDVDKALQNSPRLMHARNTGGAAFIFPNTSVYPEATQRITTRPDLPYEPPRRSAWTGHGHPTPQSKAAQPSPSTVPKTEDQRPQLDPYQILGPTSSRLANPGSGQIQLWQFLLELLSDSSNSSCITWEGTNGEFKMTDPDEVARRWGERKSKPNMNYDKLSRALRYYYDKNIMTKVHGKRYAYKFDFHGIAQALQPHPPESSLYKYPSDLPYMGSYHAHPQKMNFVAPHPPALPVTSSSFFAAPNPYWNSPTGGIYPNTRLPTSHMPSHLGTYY
Procedure, shortened: as §1

ELF1 = ELF1 (Homo sapiens, UniProt P32519 1-619)
ELF1, sequence (P32519 whole entry): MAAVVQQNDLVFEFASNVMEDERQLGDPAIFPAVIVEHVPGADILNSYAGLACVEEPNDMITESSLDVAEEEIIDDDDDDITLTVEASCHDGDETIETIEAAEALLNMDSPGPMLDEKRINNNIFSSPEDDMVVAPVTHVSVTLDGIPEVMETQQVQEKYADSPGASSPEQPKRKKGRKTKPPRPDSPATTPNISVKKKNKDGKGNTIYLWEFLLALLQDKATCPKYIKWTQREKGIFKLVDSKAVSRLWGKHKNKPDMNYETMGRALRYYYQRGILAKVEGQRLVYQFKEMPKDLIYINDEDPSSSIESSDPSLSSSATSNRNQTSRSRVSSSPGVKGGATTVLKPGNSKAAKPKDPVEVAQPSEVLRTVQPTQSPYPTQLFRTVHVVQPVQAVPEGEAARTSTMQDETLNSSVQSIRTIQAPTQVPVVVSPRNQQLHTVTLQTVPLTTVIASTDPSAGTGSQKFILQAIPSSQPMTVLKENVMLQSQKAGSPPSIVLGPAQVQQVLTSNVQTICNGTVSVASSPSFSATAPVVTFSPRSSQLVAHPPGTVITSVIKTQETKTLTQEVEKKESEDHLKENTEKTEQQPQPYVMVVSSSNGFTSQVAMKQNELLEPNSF
Procedure, shortened: as §1

SPIB = SPIB (Homo sapiens, UniProt Q01892 1-262)
SPIB, sequence (Q01892 whole entry): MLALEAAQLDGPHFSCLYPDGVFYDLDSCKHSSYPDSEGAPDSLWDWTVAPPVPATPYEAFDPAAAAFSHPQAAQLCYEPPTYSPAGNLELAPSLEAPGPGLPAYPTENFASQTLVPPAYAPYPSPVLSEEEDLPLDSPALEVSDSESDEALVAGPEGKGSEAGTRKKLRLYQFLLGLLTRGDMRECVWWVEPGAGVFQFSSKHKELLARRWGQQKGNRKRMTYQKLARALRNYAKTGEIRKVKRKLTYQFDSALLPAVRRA
Procedure, shortened: as §1

SPIC = biological target: T4, SPIC (Homo sapiens, UniProt Q8N5J4 1-248)
T4 sequence: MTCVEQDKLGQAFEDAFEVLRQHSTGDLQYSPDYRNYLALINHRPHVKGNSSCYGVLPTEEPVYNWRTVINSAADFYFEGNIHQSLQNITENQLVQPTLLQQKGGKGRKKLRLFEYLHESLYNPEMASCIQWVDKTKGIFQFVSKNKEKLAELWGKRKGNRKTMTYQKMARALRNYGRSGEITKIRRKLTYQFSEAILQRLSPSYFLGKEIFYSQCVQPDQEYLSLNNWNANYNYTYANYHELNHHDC
Procedure, shortened: as §1

ELF4 = ELF4 (Homo sapiens, UniProt Q99607 1-663)
ELF4, sequence (Q99607 whole entry): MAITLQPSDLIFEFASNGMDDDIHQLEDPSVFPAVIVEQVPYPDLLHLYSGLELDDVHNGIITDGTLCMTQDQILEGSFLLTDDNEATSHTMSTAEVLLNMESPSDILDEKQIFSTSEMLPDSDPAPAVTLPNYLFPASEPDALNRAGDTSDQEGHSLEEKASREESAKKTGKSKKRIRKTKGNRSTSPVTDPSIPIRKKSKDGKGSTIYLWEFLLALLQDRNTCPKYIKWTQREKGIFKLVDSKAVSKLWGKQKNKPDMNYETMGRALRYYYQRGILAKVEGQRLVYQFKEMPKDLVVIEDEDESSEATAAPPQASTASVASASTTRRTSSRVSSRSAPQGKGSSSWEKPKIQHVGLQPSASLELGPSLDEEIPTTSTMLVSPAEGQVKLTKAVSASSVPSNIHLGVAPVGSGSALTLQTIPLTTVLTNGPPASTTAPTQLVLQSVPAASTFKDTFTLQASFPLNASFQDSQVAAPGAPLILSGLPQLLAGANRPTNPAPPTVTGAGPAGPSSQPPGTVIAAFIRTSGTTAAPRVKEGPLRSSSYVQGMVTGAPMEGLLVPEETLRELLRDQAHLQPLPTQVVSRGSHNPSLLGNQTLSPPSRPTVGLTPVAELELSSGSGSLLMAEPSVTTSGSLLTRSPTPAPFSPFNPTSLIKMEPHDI
Procedure, shortened: as §1

ELK4 = biological target: T5, ELK4 (Homo sapiens, UniProt P28324-2 1-405)
T5 sequence: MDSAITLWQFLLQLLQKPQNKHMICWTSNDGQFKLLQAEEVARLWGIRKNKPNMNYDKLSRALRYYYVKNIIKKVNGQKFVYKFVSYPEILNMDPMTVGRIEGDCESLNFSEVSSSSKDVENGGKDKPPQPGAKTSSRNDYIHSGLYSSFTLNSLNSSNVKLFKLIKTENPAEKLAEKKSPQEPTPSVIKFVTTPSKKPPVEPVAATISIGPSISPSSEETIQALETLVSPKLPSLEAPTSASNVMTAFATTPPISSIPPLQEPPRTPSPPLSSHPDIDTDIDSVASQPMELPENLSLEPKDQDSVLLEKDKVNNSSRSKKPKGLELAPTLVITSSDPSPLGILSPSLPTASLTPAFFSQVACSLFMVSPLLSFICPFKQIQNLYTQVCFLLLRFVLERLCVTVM
Procedure, shortened: as §1

ELF3 = biological target: T6, ELF3 (Homo sapiens, UniProt P78545 1-371)
T6 sequence: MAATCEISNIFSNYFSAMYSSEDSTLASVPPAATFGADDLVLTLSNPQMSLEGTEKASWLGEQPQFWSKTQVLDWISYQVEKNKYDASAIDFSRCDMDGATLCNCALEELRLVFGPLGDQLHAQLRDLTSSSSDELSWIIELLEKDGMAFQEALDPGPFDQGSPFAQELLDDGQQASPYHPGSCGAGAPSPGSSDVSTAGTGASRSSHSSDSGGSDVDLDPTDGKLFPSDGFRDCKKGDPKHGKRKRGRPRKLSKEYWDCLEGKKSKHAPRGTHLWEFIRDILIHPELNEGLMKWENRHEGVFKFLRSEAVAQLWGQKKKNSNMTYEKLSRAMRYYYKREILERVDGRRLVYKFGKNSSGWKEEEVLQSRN
Procedure, shortened: as §1

ETV1 = ETV1 (Homo sapiens, UniProt P50549 1-477)
ETV1, sequence (P50549 whole entry): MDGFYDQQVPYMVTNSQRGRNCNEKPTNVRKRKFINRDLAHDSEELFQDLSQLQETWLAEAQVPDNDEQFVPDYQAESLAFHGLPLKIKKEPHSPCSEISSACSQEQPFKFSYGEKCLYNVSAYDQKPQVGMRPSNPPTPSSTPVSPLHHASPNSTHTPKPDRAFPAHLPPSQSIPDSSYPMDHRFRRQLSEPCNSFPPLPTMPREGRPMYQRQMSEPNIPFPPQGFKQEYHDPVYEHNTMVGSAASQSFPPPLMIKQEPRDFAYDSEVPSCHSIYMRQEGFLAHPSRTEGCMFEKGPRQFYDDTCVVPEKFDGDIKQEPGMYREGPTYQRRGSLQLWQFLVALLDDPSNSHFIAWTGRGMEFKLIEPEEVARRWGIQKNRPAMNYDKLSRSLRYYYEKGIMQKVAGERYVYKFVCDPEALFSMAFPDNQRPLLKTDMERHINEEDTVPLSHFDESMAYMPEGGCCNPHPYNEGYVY
Procedure, shortened: as §1

ERF = biological target: T7, ERF (Homo sapiens, UniProt P50548 1-548)
T7 sequence: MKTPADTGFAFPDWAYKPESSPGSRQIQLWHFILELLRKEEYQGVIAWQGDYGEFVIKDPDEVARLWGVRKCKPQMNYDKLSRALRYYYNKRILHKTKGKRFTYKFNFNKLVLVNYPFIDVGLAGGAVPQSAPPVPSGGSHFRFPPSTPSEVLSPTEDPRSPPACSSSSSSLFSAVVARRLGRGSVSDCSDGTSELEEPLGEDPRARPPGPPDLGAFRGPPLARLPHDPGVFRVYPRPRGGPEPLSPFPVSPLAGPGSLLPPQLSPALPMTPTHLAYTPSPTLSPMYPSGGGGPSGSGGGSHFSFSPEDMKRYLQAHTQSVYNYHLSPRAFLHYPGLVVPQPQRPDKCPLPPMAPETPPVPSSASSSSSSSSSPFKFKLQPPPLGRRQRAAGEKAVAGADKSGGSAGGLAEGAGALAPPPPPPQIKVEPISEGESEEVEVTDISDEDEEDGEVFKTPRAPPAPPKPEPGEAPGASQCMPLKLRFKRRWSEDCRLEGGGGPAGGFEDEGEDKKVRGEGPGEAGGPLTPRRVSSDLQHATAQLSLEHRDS
Procedure, shortened: as §1

ETV3L = biological target: T8, ETV3L (Homo sapiens, UniProt Q6ZN32 1-361)
T8 sequence: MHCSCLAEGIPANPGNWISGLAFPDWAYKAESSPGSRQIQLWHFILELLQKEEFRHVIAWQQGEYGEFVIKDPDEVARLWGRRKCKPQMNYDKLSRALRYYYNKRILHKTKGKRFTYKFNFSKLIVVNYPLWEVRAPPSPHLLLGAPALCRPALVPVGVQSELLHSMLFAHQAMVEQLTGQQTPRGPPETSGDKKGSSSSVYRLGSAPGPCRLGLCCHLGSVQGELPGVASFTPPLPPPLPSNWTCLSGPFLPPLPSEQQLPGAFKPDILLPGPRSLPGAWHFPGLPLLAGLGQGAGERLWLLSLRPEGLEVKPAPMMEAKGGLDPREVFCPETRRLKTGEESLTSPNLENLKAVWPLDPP
Procedure, shortened: as §1

ETS2 = biological target: T9, ETS2 (Homo sapiens, UniProt P15036 1-469)
T9 sequence: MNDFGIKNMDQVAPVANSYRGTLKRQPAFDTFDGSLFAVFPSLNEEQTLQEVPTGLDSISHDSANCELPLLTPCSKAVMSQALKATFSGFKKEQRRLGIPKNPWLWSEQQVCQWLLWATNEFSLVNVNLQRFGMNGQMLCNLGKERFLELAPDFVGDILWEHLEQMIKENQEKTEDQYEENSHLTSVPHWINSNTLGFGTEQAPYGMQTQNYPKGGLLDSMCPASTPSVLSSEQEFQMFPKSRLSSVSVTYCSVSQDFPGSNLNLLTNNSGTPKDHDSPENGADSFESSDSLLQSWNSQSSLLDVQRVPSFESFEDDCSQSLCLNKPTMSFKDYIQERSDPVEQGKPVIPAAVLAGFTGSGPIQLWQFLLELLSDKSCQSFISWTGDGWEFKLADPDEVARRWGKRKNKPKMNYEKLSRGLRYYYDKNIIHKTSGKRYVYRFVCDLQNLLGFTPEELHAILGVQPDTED
Procedure, shortened: as §1

ETV7 = biological target: T10, ETV7 (Homo sapiens, UniProt Q9Y603 1-341)
T10 sequence: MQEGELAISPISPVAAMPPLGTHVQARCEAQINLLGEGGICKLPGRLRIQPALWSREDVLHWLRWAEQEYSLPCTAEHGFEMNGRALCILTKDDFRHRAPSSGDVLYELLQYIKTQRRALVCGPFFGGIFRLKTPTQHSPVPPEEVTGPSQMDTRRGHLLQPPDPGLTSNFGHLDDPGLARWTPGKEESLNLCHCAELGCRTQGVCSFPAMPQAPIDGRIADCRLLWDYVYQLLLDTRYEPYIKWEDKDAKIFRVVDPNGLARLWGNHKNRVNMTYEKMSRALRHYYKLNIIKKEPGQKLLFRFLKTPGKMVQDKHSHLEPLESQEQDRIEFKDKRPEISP
Procedure, shortened: as §1

ETV3 = biological target: T11, ETV3 (Homo sapiens, UniProt P41162-2 1-143)
T11 sequence: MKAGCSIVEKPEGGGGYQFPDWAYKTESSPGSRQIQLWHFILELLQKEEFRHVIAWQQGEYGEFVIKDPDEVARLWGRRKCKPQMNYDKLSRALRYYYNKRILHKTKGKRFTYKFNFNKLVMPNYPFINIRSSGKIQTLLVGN
Procedure, shortened: as §1

ETV6 = ETV6 (Homo sapiens, UniProt P41212 1-452)
ETV6, sequence (P41212 whole entry): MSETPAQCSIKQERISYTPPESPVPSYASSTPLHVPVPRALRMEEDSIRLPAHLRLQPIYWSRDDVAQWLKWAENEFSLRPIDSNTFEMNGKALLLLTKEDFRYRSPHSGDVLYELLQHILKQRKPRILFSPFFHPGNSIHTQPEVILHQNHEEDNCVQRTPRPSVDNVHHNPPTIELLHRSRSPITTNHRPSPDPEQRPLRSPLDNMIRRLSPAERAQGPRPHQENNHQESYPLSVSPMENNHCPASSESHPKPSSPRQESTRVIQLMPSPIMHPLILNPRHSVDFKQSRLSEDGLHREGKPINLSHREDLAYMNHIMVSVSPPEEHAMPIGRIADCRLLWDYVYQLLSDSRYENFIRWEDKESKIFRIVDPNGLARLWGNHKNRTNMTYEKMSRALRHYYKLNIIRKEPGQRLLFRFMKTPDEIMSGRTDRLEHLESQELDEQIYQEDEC
Procedure, shortened: as §1

Q: With TCAATC as the sequence, how does the binding signal (ELK1) read?
A: Its binding signal is 1.08 fold enrichment (6-mer frequency, TF over GST control).

Q: What about the binding signal (GABPA) of the same sequence?
A: Its binding signal is 1.13 fold enrichment (6-mer frequency, TF over GST control).

Q: And the binding signal (ERG)?
A: Its binding signal is 1.04 fold enrichment (6-mer frequency, TF over GST control).

Q: And the binding signal (ELF1)?
A: Its binding signal is 1.07 fold enrichment (6-mer frequency, TF over GST control).

Q: And the binding signal (SPIB)?
A: The binding signal was 1.04 fold enrichment (6-mer frequency, TF over GST control).

Q: And the binding signal (SPIC)?
A: Its binding signal is 1.1 fold enrichment (6-mer frequency, TF over GST control).

Q: What about the binding signal (ELF4) of the same sequence?
A: Its binding signal is 1.06 fold enrichment (6-mer frequency, TF over GST control).

Q: What about the binding signal (ELK4) of the same sequence?
A: Its binding signal is 1.03 fold enrichment (6-mer frequency, TF over GST control).

Q: And the binding signal (ELF3)?
A: The binding signal was 1.09 fold enrichment (6-mer frequency, TF over GST control).

Q: And the binding signal (ETV1)?
A: Its binding signal is 1.04 fold enrichment (6-mer frequency, TF over GST control).

Q: What about the binding signal (ERF) of the same sequence?
A: Its binding signal is 1.09 fold enrichment (6-mer frequency, TF over GST control).

Q: And the binding signal (ETV3L)?
A: The binding signal was 1.05 fold enrichment (6-mer frequency, TF over GST control).

Q: What about the binding signal (ETS2) of the same sequence?
A: The binding signal was 1.04 fold enrichment (6-mer frequency, TF over GST control).

Q: What about the binding signal (ETV7) of the same sequence?
A: Its binding signal is 1.01 fold enrichment (6-mer frequency, TF over GST control).

Q: What about the binding signal (ETV3) of the same sequence?
A: Its binding signal is 1.01 fold enrichment (6-mer frequency, TF over GST control).

Q: And the binding signal (ETV6)?
A: The binding signal was 1.06 fold enrichment (6-mer frequency, TF over GST control).
